Measurements reported in the supplement of paper PMC4466140.

The binders below were run against AgAbp1 (assay: SPOT peptide array binding signal intensity (averaged, normalized) (arbitrary units (background-subtracted, floor 0; scale differs between SH3 domains)); higher = stronger binding of the SH3 domain to the peptide).
How it was run: (§1)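 Four yeast species supplied the SH3 domains, which were expressed as GST fusions in E. coli BL21(DE3) and purified on glutathione Sepharose. Incubation with cellulose membranes carrying synthetic 15-mer peptides, cysteines exchanged for serines, ran overnight at 4°C at 10 μg/ml in TBS-based blocking buffer. Binding signal is reported as normalized, background-subtracted spot intensity averaged over replicates, in arbitrary units not shared between domains.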

Binder | SPOT peptide array binding signal intensity
SPLGAPPPPPHKDHL | ≤ 0

Each binder was assayed against AgBbc1 in the same assay as above.
How it was run: as §1

Binder | SPOT peptide array binding signal intensity
SPLGAPPPPPHKDHL | ≤ 0

These binders were tested against AgBem1-D1 in the same assay as above.
How it was run: as §1

Binder | SPOT peptide array binding signal intensity
SPLGAPPPPPHKDHL | ≤ 0

What follows are binders tested against AgBzz1-D1 in the same assay as above.
How it was run: as §1

Binder | SPOT peptide array binding signal intensity
SPLGAPPPPPHKDHL | ≤ 0

These binders were tested against AgBzz1-D2 in the same assay as above.
How it was run: as §1

Binder | SPOT peptide array binding signal intensity
SPLGAPPPPPHKDHL | 3

What follows are binders tested against AgCyk3 in the same assay as above.
How it was run: as §1

Binder | SPOT peptide array binding signal intensity
SPLGAPPPPPHKDHL | 1

The binders below were run against AgFus1 in the same assay as above.
How it was run: as §1

Binder | SPOT peptide array binding signal intensity
SPLGAPPPPPHKDHL | ≤ 0

Each binder was assayed against AgHof1 in the same assay as above.
How it was run: as §1

Binder | SPOT peptide array binding signal intensity
SPLGAPPPPPHKDHL | ≤ 0

Each binder was assayed against AgHse1 in the same assay as above.
How it was run: as §1

Binder | SPOT peptide array binding signal intensity
SPLGAPPPPPHKDHL | ≤ 0

These binders were tested against AgLsb1 in the same assay as above.
How it was run: as §1

Binder | SPOT peptide array binding signal intensity
SPLGAPPPPPHKDHL | ≤ 0

What follows are binders tested against AgLsb4 in the same assay as above.
How it was run: as §1

Binder | SPOT peptide array binding signal intensity
SPLGAPPPPPHKDHL | ≤ 0

What follows are binders tested against AgMyo5 in the same assay as above.
How it was run: as §1

Binder | SPOT peptide array binding signal intensity
SPLGAPPPPPHKDHL | 546

These binders were tested against AgNbp2 in the same assay as above.
How it was run: as §1

Binder | SPOT peptide array binding signal intensity
SPLGAPPPPPHKDHL | ≤ 0

The binders below were run against AgRvs167 in the same assay as above.
How it was run: as §1

Binder | SPOT peptide array binding signal intensity
SPLGAPPPPPHKDHL | 2.83

The binders below were run against AgSho1 in the same assay as above.
How it was run: as §1

Binder | SPOT peptide array binding signal intensity
SPLGAPPPPPHKDHL | ≤ 0

These binders were tested against AgSla1-D1-D2 in the same assay as above.
How it was run: as §1

Binder | SPOT peptide array binding signal intensity
SPLGAPPPPPHKDHL | 6

The binders below were run against AgSla1-D3 in the same assay as above.
How it was run: as §1

Binder | SPOT peptide array binding signal intensity
SPLGAPPPPPHKDHL | ≤ 0

What follows are binders tested against CaAbp1-D1 in the same assay as above.
How it was run: as §1

Binder | SPOT peptide array binding signal intensity
SPLGAPPPPPHKDHL | ≤ 0

These binders were tested against CaAbp1-D2 in the same assay as above.
How it was run: as §1

Binder | SPOT peptide array binding signal intensity
SPLGAPPPPPHKDHL | ≤ 0

These binders were tested against CaBbc1 in the same assay as above.
How it was run: as §1

Binder | SPOT peptide array binding signal intensity
SPLGAPPPPPHKDHL | ≤ 0

Each binder was assayed against CaBem1-D1 in the same assay as above.
How it was run: as §1

Binder | SPOT peptide array binding signal intensity
SPLGAPPPPPHKDHL | ≤ 0

These binders were tested against CaBzz1-D1 in the same assay as above.
How it was run: as §1

Binder | SPOT peptide array binding signal intensity
SPLGAPPPPPHKDHL | 8.5

Each binder was assayed against CaBzz1-D2 in the same assay as above.
How it was run: as §1

Binder | SPOT peptide array binding signal intensity
SPLGAPPPPPHKDHL | ≤ 0

The binders below were run against CaCyk3 in the same assay as above.
How it was run: as §1

Binder | SPOT peptide array binding signal intensity
SPLGAPPPPPHKDHL | ≤ 0

Each binder was assayed against CaFus1 in the same assay as above.
How it was run: as §1

Binder | SPOT peptide array binding signal intensity
SPLGAPPPPPHKDHL | ≤ 0

What follows are binders tested against CaHof1 in the same assay as above.
How it was run: as §1

Binder | SPOT peptide array binding signal intensity
SPLGAPPPPPHKDHL | ≤ 0

The binders below were run against CaHse1 in the same assay as above.
How it was run: as §1

Binder | SPOT peptide array binding signal intensity
SPLGAPPPPPHKDHL | 1

These binders were tested against CaLsb1 in the same assay as above.
How it was run: as §1

Binder | SPOT peptide array binding signal intensity
SPLGAPPPPPHKDHL | ≤ 0

These binders were tested against CaLsb4 in the same assay as above.
How it was run: as §1

Binder | SPOT peptide array binding signal intensity
SPLGAPPPPPHKDHL | ≤ 0

Each binder was assayed against CaMyo5 in the same assay as above.
How it was run: as §1

Binder | SPOT peptide array binding signal intensity
SPLGAPPPPPHKDHL | 13.5

The binders below were run against CaNbp2 in the same assay as above.
How it was run: as §1

Binder | SPOT peptide array binding signal intensity
SPLGAPPPPPHKDHL | ≤ 0

The binders below were run against CaRvs167 in the same assay as above.
How it was run: as §1

Binder | SPOT peptide array binding signal intensity
SPLGAPPPPPHKDHL | 3

The binders below were run against CaRvs167-3 in the same assay as above.
How it was run: as §1

Binder | SPOT peptide array binding signal intensity
SPLGAPPPPPHKDHL | ≤ 0

Each binder was assayed against CaSho1 in the same assay as above.
How it was run: as §1

Binder | SPOT peptide array binding signal intensity
SPLGAPPPPPHKDHL | ≤ 0

What follows are binders tested against CaSla1-D1-D2 in the same assay as above.
How it was run: as §1

Binder | SPOT peptide array binding signal intensity
SPLGAPPPPPHKDHL | ≤ 0

Each binder was assayed against CaSla1-D3 in the same assay as above.
How it was run: as §1

Binder | SPOT peptide array binding signal intensity
SPLGAPPPPPHKDHL | ≤ 0

These binders were tested against ScAbp1 in the same assay as above.
How it was run: as §1

Binder | SPOT peptide array binding signal intensity
SPLGAPPPPPHKDHL | ≤ 0

These binders were tested against ScBbc1 in the same assay as above.
How it was run: as §1

Binder | SPOT peptide array binding signal intensity
SPLGAPPPPPHKDHL | ≤ 0

Each binder was assayed against ScBem1-D1 in the same assay as above.
How it was run: as §1

Binder | SPOT peptide array binding signal intensity
SPLGAPPPPPHKDHL | ≤ 0

These binders were tested against ScBzz1-D1 in the same assay as above.
How it was run: as §1

Binder | SPOT peptide array binding signal intensity
SPLGAPPPPPHKDHL | 11

Each binder was assayed against ScBzz1-D2 in the same assay as above.
How it was run: as §1

Binder | SPOT peptide array binding signal intensity
SPLGAPPPPPHKDHL | ≤ 0

These binders were tested against ScCyk3 in the same assay as above.
How it was run: as §1

Binder | SPOT peptide array binding signal intensity
SPLGAPPPPPHKDHL | ≤ 0

The binders below were run against ScFus1 in the same assay as above.
How it was run: as §1

Binder | SPOT peptide array binding signal intensity
SPLGAPPPPPHKDHL | ≤ 0

Each binder was assayed against ScHof1 in the same assay as above.
How it was run: as §1

Binder | SPOT peptide array binding signal intensity
SPLGAPPPPPHKDHL | 1.5

Each binder was assayed against ScHse1 in the same assay as above.
How it was run: as §1

Binder | SPOT peptide array binding signal intensity
SPLGAPPPPPHKDHL | ≤ 0

Each binder was assayed against ScLsb1 in the same assay as above.
How it was run: as §1

Binder | SPOT peptide array binding signal intensity
SPLGAPPPPPHKDHL | ≤ 0

The binders below were run against ScLsb2 in the same assay as above.
How it was run: as §1

Binder | SPOT peptide array binding signal intensity
SPLGAPPPPPHKDHL | ≤ 0

Each binder was assayed against ScLsb3 in the same assay as above.
How it was run: as §1

Binder | SPOT peptide array binding signal intensity
SPLGAPPPPPHKDHL | ≤ 0

Each binder was assayed against ScLsb4 in the same assay as above.
How it was run: as §1

Binder | SPOT peptide array binding signal intensity
SPLGAPPPPPHKDHL | ≤ 0

Each binder was assayed against ScMyo3 in the same assay as above.
How it was run: as §1

Binder | SPOT peptide array binding signal intensity
SPLGAPPPPPHKDHL | 931

Each binder was assayed against ScMyo5 in the same assay as above.
How it was run: as §1

Binder | SPOT peptide array binding signal intensity
SPLGAPPPPPHKDHL | 670

The binders below were run against ScNbp2 in the same assay as above.
How it was run: as §1

Binder | SPOT peptide array binding signal intensity
SPLGAPPPPPHKDHL | ≤ 0

The binders below were run against ScPex13 in the same assay as above.
How it was run: as §1

Binder | SPOT peptide array binding signal intensity
SPLGAPPPPPHKDHL | ≤ 0

The binders below were run against ScRvs167 in the same assay as above.
How it was run: as §1

Binder | SPOT peptide array binding signal intensity
SPLGAPPPPPHKDHL | 1

These binders were tested against ScSho1 in the same assay as above.
How it was run: as §1

Binder | SPOT peptide array binding signal intensity
SPLGAPPPPPHKDHL | ≤ 0

Each binder was assayed against ScSla1-D1-D2 in the same assay as above.
How it was run: as §1

Binder | SPOT peptide array binding signal intensity
SPLGAPPPPPHKDHL | ≤ 0

Each binder was assayed against ScSla1-D3 in the same assay as above.
How it was run: as §1

Binder | SPOT peptide array binding signal intensity
SPLGAPPPPPHKDHL | ≤ 0

These binders were tested against SpAbp1-D1 in the same assay as above.
How it was run: as §1

Binder | SPOT peptide array binding signal intensity
SPLGAPPPPPHKDHL | ≤ 0

Each binder was assayed against SpBbc1 in the same assay as above.
How it was run: as §1

Binder | SPOT peptide array binding signal intensity
SPLGAPPPPPHKDHL | ≤ 0

These binders were tested against SpBzz1-D1 in the same assay as above.
How it was run: as §1

Binder | SPOT peptide array binding signal intensity
SPLGAPPPPPHKDHL | 176

These binders were tested against SpBzz1-D2 in the same assay as above.
How it was run: as §1

Binder | SPOT peptide array binding signal intensity
SPLGAPPPPPHKDHL | ≤ 0

These binders were tested against SpCyk3 in the same assay as above.
How it was run: as §1

Binder | SPOT peptide array binding signal intensity
SPLGAPPPPPHKDHL | ≤ 0

The binders below were run against SpHof1 in the same assay as above.
How it was run: as §1

Binder | SPOT peptide array binding signal intensity
SPLGAPPPPPHKDHL | ≤ 0

Each binder was assayed against SpHof1-2 in the same assay as above.
How it was run: as §1

Binder | SPOT peptide array binding signal intensity
SPLGAPPPPPHKDHL | 1

These binders were tested against SpHof1-3 in the same assay as above.
How it was run: as §1

Binder | SPOT peptide array binding signal intensity
SPLGAPPPPPHKDHL | ≤ 0

These binders were tested against SpHse1 in the same assay as above.
How it was run: as §1

Binder | SPOT peptide array binding signal intensity
SPLGAPPPPPHKDHL | ≤ 0

These binders were tested against SpLsb1 in the same assay as above.
How it was run: as §1

Binder | SPOT peptide array binding signal intensity
SPLGAPPPPPHKDHL | ≤ 0

The binders below were run against SpLsb4 in the same assay as above.
How it was run: as §1

Binder | SPOT peptide array binding signal intensity
SPLGAPPPPPHKDHL | ≤ 0

These binders were tested against SpMyo1 in the same assay as above.
How it was run: as §1

Binder | SPOT peptide array binding signal intensity
SPLGAPPPPPHKDHL | 1260

The binders below were run against SpNbp2 in the same assay as above.
How it was run: as §1

Binder | SPOT peptide array binding signal intensity
SPLGAPPPPPHKDHL | ≤ 0

The binders below were run against SpPex13 in the same assay as above.
How it was run: as §1

Binder | SPOT peptide array binding signal intensity
SPLGAPPPPPHKDHL | 2

Each binder was assayed against SpRvs167 in the same assay as above.
How it was run: as §1

Binder | SPOT peptide array binding signal intensity
SPLGAPPPPPHKDHL | 0.167

The binders below were run against SpSla1-D1-D2 in the same assay as above.
How it was run: as §1

Binder | SPOT peptide array binding signal intensity
SPLGAPPPPPHKDHL | 1

What follows are binders tested against SpSla1-D3 in the same assay as above.
How it was run: as §1

Binder | SPOT peptide array binding signal intensity
SPLGAPPPPPHKDHL | ≤ 0
